Compound activity (PubChem)
aSyn UTR act = Activators working through SNCA 5'UTR binding (MLPCN). alpha-synuclein 5'UTR reporter, activators screen. hit rate 7.1% among 300,000. activity score, % (tested at 7.5 µM), hits read low; in the data active = activity score below about -60%
* = called active by the depositor. A selection follows.

SMILES | aSyn UTR act
O=C(/C=C/Nc1ccccc1C(F)(F)F)c1ccco1 | -321*
CC1CCc2c(sc3nc(CSc4n[nH]c(N)n4)[nH]c(=O)c23)C1 (configuration not stated) | -92*
COCCN1Cc2cccc(C(=O)Nc3cccc(-c4nc5ccccc5[nH]4)c3)c2C1=O | -80*
O=C(OCC(=O)N1CCCC1)c1ccccc1O | -85*
Cc1ccc(/C=N/n2cnc3sc(-c4ccccc4)cc3c2=O)o1 | -109*
Cc1ccc(NC(=S)N2CCn3cccc3C2c2cccnc2)cc1 (configuration not stated) | -93*
COc1ccc(Cc2nc(-c3cccc(C)c3)no2)cc1 | -102*
CCc1cc(C(=O)Nc2ccc(C)cc2Br)cs1 | -255*
CCOC(=O)c1ccccc1NC(=O)CSc1ccc(-c2ccccn2)nn1 | 69
CCOC(=O)c1ccc(NC(=O)Nc2ccon2)cc1 | 64
Cc1cc(C(=O)COC(=O)c2ccc3c(c2)OCO3)c(C)n1Cc1cccs1 | -65*
COc1ccc2cc(-c3ccccc3)ncc2c1 | -65*
CC(=O)Nc1ccc(NC(=O)Nc2ccccc2)cc1 | -70*
CC(=O)Nc1cc(-c2ccc(Cl)cc2)[nH]n1 | -141*
O=C(N/N=C/c1cccs1)c1c[nH]c2ccccc12 | -158*
CC1CC2(C)Oc3ccccc3CC2C(C)C1CNCCCN(C)C (configuration not stated) | 106
C/C(N)=C(/C#N)C(=O)CSc1ccc2c(c1)OCCO2 | -125*
Fc1ccc(CSc2nnc3ccccn23)c(Cl)c1 | -92*
CC(=O)N1CCN(c2ccc(NC(=O)c3ccc(Cl)c([N+](=O)[O-])c3)cc2)CC1 | -70*
COc1ccc(N=C2S/C(=C\c3ccc(Cl)c([N+](=O)[O-])c3)C(=O)N2CCN(C)C)cc1 | 81
CN(C)S(=O)(=O)c1cccc(C(=O)N=C2N=C3C=CC(Cl)=CN3Cc3ccccc32)c1 | -105*
COC(=O)c1c(-c2ccccc2)csc1NC(=O)c1ccco1 | -168*
CN1CCN(c2ccc(NC(=O)c3ccc(Cl)cc3Cl)cc2)CC1 | -136*
c1ccc(Oc2cc(-c3ccccc3)ncn2)cc1 | -124*
Cn1c(SCC(=O)c2ccccc2)nnc1-c1ccccn1 | -128*
SMILES | aSyn UTR act
Cc1ccc(-c2nnc(-c3ccccc3)o2)cc1Br | -149*
COc1ccc(OC)c2nc(-c3cccnc3)ccc12 | -67*
CCN(Cc1ccccc1)c1ccc(/C=C(\C#N)c2ccccn2)cc1 | -137*
O=C(Nc1ccc(N2CCCC2)cc1)c1cccc(Cl)c1 | -137*
COc1ccc(NC(=O)c2ccc(Br)o2)c([N+](=O)[O-])c1 | -109*
CCOC(=O)c1cccc(NC(=O)c2ccco2)c1 | -77*
O=C(COC(=O)c1ccccc1Nc1ccc(SC(F)F)cc1)NCc1ccco1 | -91*
COc1ccc(NC(=O)/C=C/c2ccccc2)cn1 | -116*
Cc1nn(C)cc1CNC(=O)Nc1ccc(Cl)c(Cl)c1 | -145*
C/C(=N\NC(=O)c1ccccc1)c1ccccc1Br | -102*
CC1CCCN(C(=O)c2ccc(-c3ccccc3Cl)o2)C1 (configuration not stated) | -136*
Cc1ccc(-c2noc(CN3CCCCC3)n2)cc1 | -126*
O=C(CCCOc1ccccc1)N1CCCCC1 | 71
COc1ccc(-c2noc(-c3ccc(Br)o3)n2)cc1OC | -97*
O=C(Nc1ccc(/C=C/c2nc3ccccc3o2)cc1)c1c(F)cccc1F | -171*
CSc1cccc(CN(C)C(=O)C2CCC(=O)N(CCCN3CCCC3=O)C2)c1 (configuration not stated) | -73*
Cc1ccc2nc(-c3ccc(NC(=S)NC(=O)CC(C)C)cc3)sc2c1 | -178*
COc1cccc(/C=N/Nc2nccnc2Cl)c1O | 90
COc1ccc(OC)c(NC(=O)c2ccc(-c3csc(C)n3)cc2)c1 | -84*
COc1ccc2c(c1)CC/C2=N\NC(=O)c1ccccc1 | -111*
C/C(=N\OCc1nc2ccccc2c(=O)n1/N=C/c1cc([N+](=O)[O-])ccc1O)c1ccccc1 | -62*
CCc1nnc(NC(=O)CSc2ccc(-c3ccc(C)cc3)nn2)s1 | -70*
CCOC(=O)c1c(C)[nH]c2cc(Br)c(O)cc12 | -92*
CC(C)COC(=S)Nc1ccccc1 | -83*
O=C(Nc1ccc(Cl)cc1)OCc1cncs1 | -119*
SMILES | aSyn UTR act
O=C(N/N=C\c1ccc(Cl)s1)c1cccs1 | -67*
O=C(CSCc1cccc(F)c1)NCc1ccccc1 | -75*
C/C(=N\NC(=O)c1cccc(C)c1O)c1ccc(NC(=O)Cc2ccccc2)cc1 | -74*
Cc1ccn2c(CN3CCOCC3)c(-c3ccccc3)nc2c1 | -126*
COc1ccc2c(c1)CC/C2=N\OC(=O)c1ccccc1OC | -65*
Cc1nc2ccc(NC(=O)c3ccc([N+](=O)[O-])cc3)cc2[nH]1 | -106*
c1ccc2c(COn3nnc4ccccc43)cccc2c1 | -223*
Cc1ccc(NC(=O)c2ccc(CSc3nnc(C)s3)cc2)c(C)c1 | -68*
CN(C)S(=O)(=O)Oc1cccc(C(=O)Nc2ccc(Cl)c(Cl)c2)c1 | -185*
COc1cccc(NC(=O)Nc2ccccc2SC)c1 | -72*
O=c1c2ccccc2nnn1CSc1nc2ccccc2[nH]1 | -173*
CC(C)N(C(C)C)S(=O)(=O)c1ccc(N2CCc3ccccc3C2)nc1 | -150*
Cc1cc(C)c2oc(-c3cccc(N)c3)nc2c1 | -132*
O=C(Cc1ccc(O)cc1)NC1CCCCCC1 | -119*
Cc1ccccc1OCc1n(CC(=O)OC2CC(C)CCC2C(C)C)c2ccccc2[n+]1C (configuration not stated) | 85
CCOc1ccc(NC(=O)CSc2nncc(=O)[nH]2)cc1 | -76*
Oc1ccc(-c2nc3ccccc3s2)c(O)c1 | -145*
Oc1ccc(/C=N/Nc2ccc(C(F)(F)F)cn2)cc1 | -280*
COc1ccc(-c2csc(Nc3ncccc3C)n2)cc1OC | -172*
Cc1ccc(OCc2ccc(C(=O)N3CCCC3)o2)cc1C | -82*
CCOc1ccc(Oc2ccc(C(F)(F)F)cc2N)cc1 | -87*
COc1cccc(Nc2nnc(SCc3nc4ccccc4s3)s2)c1 | -208*
Oc1cccc(NC(=S)N=Nc2c(O)[nH]c3ccccc23)c1 | -158*
Fc1cccc(/C=N/Nc2ccc(Cl)nn2)c1 | -116*
CCCOc1ccc(N2C(=O)CC(SCCN)C2=O)cc1 (configuration not stated) | -71*
SMILES | aSyn UTR act
CC(C)C(=O)Nc1nc(-c2ccccc2)ns1 | -182*
COc1ccc(/C=C2\CN(Cc3ccccc3)C/C(=C\c3ccc(OC)c(O)c3)C2=O)cc1O | 107
CCCNS(=O)(=O)c1cccc(C(=O)OCc2cc(=O)oc3cc(OC)ccc23)c1 | -97*
COCc1nn2c(N)c(-c3ccccc3)cnc2c1-c1ccccc1 | -106*
Cc1ccc(SCC(=O)Nc2cccc(-c3nnc(-c4ccco4)o3)c2)cc1 | -144*
CCn1c2ccccc2c2cc(NC(=O)CSc3nnc(-c4cccc(F)c4)o3)ccc21 | -68*
Clc1ccc(-n2ncc3c(NCc4cccs4)ncnc32)cc1 | -249*
COc1ccc(-c2cc3ncc(C(C)=O)c(C)n3n2)cc1 | -137*
Cn1nccc1C(=O)Nc1sc2c(c1C(N)=O)CCCC2 | -126*
